Results taken from PubChem BioAssay.
Calls of active or inactive are those of the source.

What was measured:
[1] = system: Plasmodium falciparum Sir2 (PF13_0152, Sir2A); experiment: Plasmodium falciparum Sir2A binding compounds – biochemical, small-molecule microarray, 635 nm fluorescence, primary screen (AID 1098); settings: fluorescence 635 nm, higher = more signal;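 also: score merges spot fluorescence intensity with its signal-to-noise ratio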
[2] = probe aDKK1 binding to arrayed compounds – biochemical, biotinylated probe, 635/667 nm fluorescence, primary screen (AID 1099); settings: small-molecule microarray, higher = more signal;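 also: score merges 667nm spot fluorescence with signal to noise across triplicate slides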
[3] = probe aCHRDL2 binding to arrayed compounds – biochemical, biotinylated probe, 635/667 nm fluorescence, primary screen (AID 1100); settings: small-molecule microarray, higher = more signal
[4] = change in splice reporter luminescence, either direction, cell-based, HEK293, spliceosome inhibition project, primary screen (AID 1101); settings: HEK293 splicing luciferase reporter, 24 h, higher = more signal, called active from +8 up or from −8 down;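 also: HEK293 cells carrying a splicing-competent luciferase reporter gene; test concentration not given here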
[5] = biological target: Fibroblast growth factor 10 (Homo sapiens) (UniProt O15520); experiment: compounds binding fibroblast growth factor 10 – biochemical, small-molecule microarray, 635 nm fluorescence, primary screen (AID 1102); settings: FGF10 binding, fluorescence 635 nm, higher = more signal
[6] = system: glycogen synthase kinase-3 (GSK3A per assay name; protocol says GSK3B); experiment: compounds binding glycogen synthase kinase-3 – biochemical, small-molecule microarray, 635 nm fluorescence, GSK3A, primary screen (AID 1103); settings: fluorescence 635 nm, higher = more signal; also: the record names both GSK3A and GSK3B
[7] = biological target: Epidermal growth factor receptor (Homo sapiens) (UniProt P00533); experiment: compounds binding epidermal growth factor receptor – biochemical, small-molecule microarray, 635 nm fluorescence, primary screen (AID 1104); settings: EGFR binding, higher = more signal;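 also: score merges 667 nm emission intensity with spot signal to noise over triplicate slides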
[8] = biological target: Follistatin-related protein 3 (Homo sapiens) (UniProt O95633); experiment: compounds binding follistatin-related protein 3 – biochemical, small-molecule microarray, 635 nm fluorescence, primary screen (AID 1105); settings: FSTL3 binding, higher = more signal;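 also: score merges emission near 667 nm and signal to noise per printed spot across three slides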
[9] = biological target: Dickkopf-related protein 1 (Homo sapiens) (UniProt O94907); experiment: small molecules binding DKK1 protein – biochemical, small-molecule microarray, 635 nm fluorescence scan, primary screen (AID 1106); settings: higher = more signal;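 also: score merges emission near 667 nm with signal to noise over three replicate slides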
[10] = system: Inhibin beta A chain (activin A); experiment: small molecules binding activin A – biochemical, small-molecule microarray, 635 nm fluorescence scan, primary screen (AID 1107); settings: INHBA, higher = more signal;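 also: mouse activin A protein probed at 4.33 µg/mL on printed slides; score merges bound-protein fluorescence near 667 nm with spot signal-to-noise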
[11] = system: Human papillomavirus type 1a protein E7 (residues 44-93); experiment: small molecules binding HPV E7 44-93 – biochemical, small-molecule microarray, residues 44-93, 635 nm fluorescence, primary screen (AID 1108); settings: fluorescence 635 nm, higher = more signal;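 also: E7 fragment applied at 1 µg/mL in TBST for 1 h at 4 C; score combines spot fluorescence with its signal to noise ratio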
[12] = hepatitis C replication reporter changes, two-sided – Huh7 cells, luciferase reporter, HCV replication inhibitor project, primary screen (AID 1109); settings: Huh7 HCV replicon luciferase reporter, 48 h; higher = more signal;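 also: huh7 hepatoma cells harbouring a luciferase neomycin HCV replicon reporter; luciferase luminescence as measure of HCV replicon replication; test concentration not given here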
[13] = biological target: Left-right determination factor 2 (Homo sapiens) (UniProt O00292); experiment: small molecules binding LEFTY2 protein – biochemical, small-molecule microarray, 635 nm fluorescence scan, primary screen (AID 1110); settings: higher = more signal
[14] = biological target: Calmodulin-1 (Homo sapiens) (UniProt P0DP23); experiment: small molecules binding calmodulin-1 with EGTA – biochemical, small-molecule microarray, Cy5-labelled CALM1, profiling panel (AID 1111); settings: Cy5-CALM1 binding fluorescence, higher = more signal;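 also: labelled calmodulin applied in Tris saline Tween buffer holding calcium plus EGTA and DTT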
[15] = biological target: Calmodulin-1 (Homo sapiens) (UniProt P0DP23); experiment: small molecules binding Ca-loaded calmodulin-1 – biochemical, small-molecule microarray, Cy5-labelled CALM1, plus calcium, artefact control for SMM control-protein annotation, profiling panel (AID 1112); settings: Cy5-CALM1 binding fluorescence, higher = more signal;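 also: score merges spot fluorescence with signal to noise from triplicate slides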
[16] = probe aWnt5a binding to arrayed compounds – biochemical, biotinylated probe, 635/667 nm fluorescence, primary screen (AID 1113); settings: small-molecule microarray, higher = more signal;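 also: score merges 667 nm fluorescence intensity with signal-to-noise per printed feature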
[17] = probe aShh binding to arrayed compounds – biochemical, biotinylated probe, 635/667 nm fluorescence, primary screen (AID 1114); settings: small-molecule microarray, higher = more signal;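 also: probe is biotin-labelled aShh protein from a stem cell growth factor screen; measures binding of labelled protein to compounds printed on the slide; score merges feature fluorescence at 667 nm with signal-to-noise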
[18] = probe aNog binding to arrayed compounds – biochemical, biotinylated probe, 635/667 nm fluorescence, primary screen (AID 1115); settings: small-molecule microarray, higher = more signal;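 also: probe is biotinylated aNog protein used at 0.15 µg/mL for 1 h at 4 C; z-score combines 667 nm fluorescence of each spot with its signal to noise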
[19] = biological target: Torsin-1A-interacting protein 1 (Homo sapiens) (UniProt Q5JTV8); experiment: compound microarray binding of lysate hLAP1 – cell lysate, small-molecule microarray, COS7 lysate, 635/667 nm fluorescence, primary screen (AID 1116); settings: 635 nm fluorescence, higher = more signal
[20] = biological target: Alpha-bungarotoxin (Bungarus multicinctus) (UniProt P60615); experiment: compounds binding labelled alpha-BTX control protein – biochemical, small-molecule microarray, Alexa647 label, 635/667 nm fluorescence, artefact control for SMM control protein annotation, profiling panel (AID 1117); settings: alpha-BTX-A647 binding fluorescence, higher = more signal
Alpha-bungarotoxin (Bungarus multicinctus), sequence (P60615 whole entry, looked up): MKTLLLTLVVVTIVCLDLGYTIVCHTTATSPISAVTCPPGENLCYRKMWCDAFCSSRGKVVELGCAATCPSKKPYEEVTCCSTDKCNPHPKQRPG

Dickkopf-related protein 1 (Homo sapiens), sequence (O94907 whole entry, looked up): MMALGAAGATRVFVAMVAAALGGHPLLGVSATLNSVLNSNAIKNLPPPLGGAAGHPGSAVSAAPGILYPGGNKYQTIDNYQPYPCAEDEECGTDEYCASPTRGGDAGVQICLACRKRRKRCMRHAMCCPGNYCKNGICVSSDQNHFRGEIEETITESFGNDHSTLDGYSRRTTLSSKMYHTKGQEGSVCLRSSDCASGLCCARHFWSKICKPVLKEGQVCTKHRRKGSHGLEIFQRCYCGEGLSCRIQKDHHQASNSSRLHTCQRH
Torsin-1A-interacting protein 1 (Homo sapiens), sequence (Q5JTV8 whole entry, looked up): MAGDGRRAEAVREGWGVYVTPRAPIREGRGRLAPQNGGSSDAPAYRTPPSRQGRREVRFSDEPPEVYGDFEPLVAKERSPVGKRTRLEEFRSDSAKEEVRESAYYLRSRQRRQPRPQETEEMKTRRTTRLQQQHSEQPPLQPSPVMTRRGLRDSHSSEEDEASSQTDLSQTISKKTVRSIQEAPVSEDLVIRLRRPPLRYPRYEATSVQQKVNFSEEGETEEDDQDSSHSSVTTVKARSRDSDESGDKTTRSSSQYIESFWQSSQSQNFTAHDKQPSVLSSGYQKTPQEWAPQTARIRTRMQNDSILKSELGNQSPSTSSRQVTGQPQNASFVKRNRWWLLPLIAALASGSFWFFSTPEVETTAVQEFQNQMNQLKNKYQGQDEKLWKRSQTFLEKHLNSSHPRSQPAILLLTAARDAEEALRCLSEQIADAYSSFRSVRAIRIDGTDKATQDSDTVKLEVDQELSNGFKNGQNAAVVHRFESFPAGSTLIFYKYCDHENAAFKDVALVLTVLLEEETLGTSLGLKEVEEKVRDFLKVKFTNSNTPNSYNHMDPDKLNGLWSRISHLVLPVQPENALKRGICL
Epidermal growth factor receptor (Homo sapiens), sequence (P00533 whole entry, looked up): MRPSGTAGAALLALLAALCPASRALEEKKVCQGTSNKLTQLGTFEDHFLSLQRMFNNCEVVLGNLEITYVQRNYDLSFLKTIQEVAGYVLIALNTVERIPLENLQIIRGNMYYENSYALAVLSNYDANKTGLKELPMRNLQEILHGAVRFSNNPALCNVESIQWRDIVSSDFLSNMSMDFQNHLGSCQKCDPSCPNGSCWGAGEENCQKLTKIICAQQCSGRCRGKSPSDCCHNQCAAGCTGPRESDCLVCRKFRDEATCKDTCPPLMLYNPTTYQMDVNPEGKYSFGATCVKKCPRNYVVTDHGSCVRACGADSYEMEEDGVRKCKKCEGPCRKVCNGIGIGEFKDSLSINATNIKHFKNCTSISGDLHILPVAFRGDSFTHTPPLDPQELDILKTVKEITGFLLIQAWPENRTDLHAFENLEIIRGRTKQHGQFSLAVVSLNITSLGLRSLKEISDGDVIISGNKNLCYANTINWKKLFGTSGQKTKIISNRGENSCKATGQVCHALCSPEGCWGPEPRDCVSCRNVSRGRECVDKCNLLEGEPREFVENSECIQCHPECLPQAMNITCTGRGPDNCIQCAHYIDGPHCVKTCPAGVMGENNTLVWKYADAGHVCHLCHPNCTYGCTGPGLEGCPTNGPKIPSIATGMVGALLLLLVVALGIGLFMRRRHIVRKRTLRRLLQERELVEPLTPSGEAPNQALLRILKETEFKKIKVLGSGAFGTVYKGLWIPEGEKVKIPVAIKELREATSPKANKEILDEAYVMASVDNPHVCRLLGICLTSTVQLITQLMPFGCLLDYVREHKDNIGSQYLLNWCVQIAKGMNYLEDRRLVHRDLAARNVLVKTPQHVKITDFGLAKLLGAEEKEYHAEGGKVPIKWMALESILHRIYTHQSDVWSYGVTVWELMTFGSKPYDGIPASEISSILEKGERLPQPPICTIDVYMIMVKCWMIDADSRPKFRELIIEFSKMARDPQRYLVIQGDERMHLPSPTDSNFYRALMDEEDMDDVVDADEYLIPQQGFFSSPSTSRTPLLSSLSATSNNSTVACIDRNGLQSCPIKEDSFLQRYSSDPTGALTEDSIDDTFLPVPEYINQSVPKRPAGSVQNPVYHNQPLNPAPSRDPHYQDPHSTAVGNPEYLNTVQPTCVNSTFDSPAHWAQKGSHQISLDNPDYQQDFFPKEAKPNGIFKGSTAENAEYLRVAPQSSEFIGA
Fibroblast growth factor 10 (Homo sapiens), sequence (O15520 whole entry, looked up): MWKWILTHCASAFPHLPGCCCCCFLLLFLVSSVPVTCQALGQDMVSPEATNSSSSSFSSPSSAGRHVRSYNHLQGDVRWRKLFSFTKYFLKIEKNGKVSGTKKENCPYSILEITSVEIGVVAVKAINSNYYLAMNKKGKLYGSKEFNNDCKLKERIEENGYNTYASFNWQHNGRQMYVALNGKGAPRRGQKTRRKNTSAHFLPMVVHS
Follistatin-related protein 3 (Homo sapiens), sequence (O95633 whole entry, looked up): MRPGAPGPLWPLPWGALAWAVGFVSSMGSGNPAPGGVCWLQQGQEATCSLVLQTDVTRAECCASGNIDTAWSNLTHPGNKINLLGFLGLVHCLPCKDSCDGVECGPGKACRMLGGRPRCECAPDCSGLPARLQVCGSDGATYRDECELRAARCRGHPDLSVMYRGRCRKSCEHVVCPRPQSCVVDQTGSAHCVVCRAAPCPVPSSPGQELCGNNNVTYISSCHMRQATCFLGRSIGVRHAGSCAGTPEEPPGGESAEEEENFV
Left-right determination factor 2 (Homo sapiens), sequence (O00292 whole entry, looked up): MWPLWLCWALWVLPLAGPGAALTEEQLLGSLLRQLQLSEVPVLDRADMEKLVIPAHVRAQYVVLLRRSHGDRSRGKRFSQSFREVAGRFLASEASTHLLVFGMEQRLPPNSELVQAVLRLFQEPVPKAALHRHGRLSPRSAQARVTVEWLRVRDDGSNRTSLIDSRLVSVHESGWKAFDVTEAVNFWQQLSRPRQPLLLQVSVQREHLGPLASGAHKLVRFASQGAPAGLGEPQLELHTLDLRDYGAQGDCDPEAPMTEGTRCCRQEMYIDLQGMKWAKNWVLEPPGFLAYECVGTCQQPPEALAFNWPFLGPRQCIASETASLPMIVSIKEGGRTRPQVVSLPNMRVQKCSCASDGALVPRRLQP

SMILES	composite z-score [1]	composite z-score [2]	composite z-score [3]	z-score [4]	composite z-score [5]	composite z-score [6]	composite z-score [7]	composite z-score [8]	composite z-score [9]	composite z-score [10]	composite z-score [11]	z-score [12]	composite z-score [13]	composite z-score [14]	composite z-score [15]	composite z-score [16]	composite z-score [17]	composite z-score [18]	composite z-score [19]	composite z-score [20]
C[C@]1(C(=O)NC2CC2)c2ccccc2C(=O)N(Cc2ccccc2)[C@H]1c1ccc(CO)cc1	1.13	0.432	0.951	-0.502 (inactive)	-1.01	-0.84	-1.12	-0.761	-0.594	-0.0478	-0.614	-0.582	-1.25	-0.875	-0.629	-0.148	-0.352	0.113	-0.0199	-1.02
C=CCN1Cc2ccccc2[C@H]2OC(c3ccc(OCCCO)cc3)=N[C@@]2(CC=C)C1=O	0.911	0.406	1.09	-0.308 (inactive)	1.4	1.28	0.901	1.42	1.67	1.39	1.46	-1.74	0.725	3.19	1.43	-0.0478	0.14	-0.44	-0.0689	1.36
COC(=O)c1nc2oc1CC[C@@H](CO)NC(=O)N(C)Cc1cnnn1C[C@H](Cc1ccccc1)NC2=O	1.81	-0.148	0.106	-0.495 (inactive)	-0.0412	-1.05	-0.913	0.228	-0.682	0.139	-0.367	-0.421	-1.07	-0.677	-0.319	-0.159	-0.0035	-0.321	0.122	1.25
O=c1n(-c2ccccc2)c(=O)n2n1CC(COc1ccccc1)=C([C@H](O)CCc1ccccc1)[C@@H]2CO	-0.0946	-0.342	-0.313	-1.54 (inactive)	0.692	-0.0688	0.0867	0.0711	0.291	1.03	0.676	-2.17	0.892	-0.833	-0.556	-0.0269	-0.338	-0.588	0.0355	0.5
CO[C@H]1O[C@H](CO)[C@@H](OC(=O)Nc2ccc3c(c2)OCO3)[C@H](OC(=O)c2cc3ccccc3[nH]2)[C@H]1OC(=O)c1cc2ccccc2[nH]1	0.787	-0.0268	-0.161	-1.87 (inactive)	0.247	-0.0406	-0.194	0.238	0.283	1.46	-0.343	-1.99	0.117	-0.418	-0.83	-0.168	-0.0709	-0.315	0.0724	0.279
C=C[C@@H](COC(C)=O)N(C(=O)OC(C)(C)C)S(=O)(=O)c1ccc(Br)cc1	0.732	0.311	-0.152	0.446 (inactive)	1.18	1.23	0.837	1.45	2.14	0.824	0.789	0.429	1.27	0.486	0.367	0.0973	-0.141	-0.0317	1.06	1.32
CN1C(=O)C2C=CC(C(O)c3ccccn3)N(N(c3ccccc3)c3ccccc3)C2C1=O (stereo not given)	1.44	-0.16	0.711	0.527 (inactive)	0.62	0.19	0.22	0.273	-0.0644	0.79	-0.686	-0.276	-0.0321	0.0023	-0.0692	-0.0735	0.0684	0.427	1.07	0.451
COC(=O)[C@@]1(Cc2ccc(OC)cc2)[C@H]2c3cc(C(=O)N(C)C)n(C[C@H](O)CO)c3C[C@H]2CN1C(=O)c1ccccc1	1.43	1.76	1.62	-0.872 (inactive)	0.376	0.0885	-0.107	0.472	-1.18	1.39	-1.21	-0.966	-0.415	2.33	1.32	0.108	0.86	2.14	2.07	1.15
C=CC[C@@]1(C(=O)N2CCOCC2)N=C(c2ccc(OCCCO)cc2)O[C@@H]1c1ccccc1CN=[N+]=[N-]	0.706	0.906	1.18	1.02 (inactive)	1.48	1.32	0.749	1.05	0.472	1.34	1.44	-2.04	0.898	1.9	0.365	0.0998	0.191	-0.333	1.72	0.943
COc1ccc([Si](C)(C)[C@@H]2[C@@H](CC(=O)N3Cc4ccccc4C[C@H]3CO)O[C@]3(C(=O)N(C)c4ccccc43)[C@H]2C)cc1	1.22	0.405	-0.174	-1.42 (inactive)	1.15	1.3	1.05	1.48	0.874	0.916	0.215	-4.84	0.812	0.617	-0.0353	0.0102	0.123	-0.0692	0.907	0.794
C=CCNC(=O)[C@@H]1[C@H]2C(=O)O[C@H](c3ccccc3)[C@H](c3ccccc3)N2[C@H](c2ccc(O)cc2)[C@@]12C(=O)N(C(=O)OCCOC)c1ccc(C#CC3(O)CCCCCC3)cc12	0.482	-0.227	0.854	-0.565 (inactive)	-1.72	-1.44	-1.5	-1.45	-1.82	-1.46	-1.18	-0.0817	-2.4	-0.901	-0.123	-0.221	-0.192	-0.343	-1.28	-1.42
